Reference: PubChem BioAssay (Tox21)
Results filed as inconclusive are left out. The source made the active and inactive calls. Unless noted, calls follow the shape of the dose curve; as a rule, active = well fitted curve in the direction sought with a large enough effect in the repeat runs; inconclusive = weak or mixed curves; inactive = no such curve, though single readings can be large; an effect the other way counts as inactive or inconclusive.

How the values were obtained:
[1] = qHTS assay to identify small molecule antagonists of the retinoid acid receptor (RAR) signaling pathway - cell viability counter screen (AID 1159551); also: nearly all actives have a fitted effect of over 35% in size
Method in brief: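 In this counter screen, the RARE-luciferase line C3RL4 was exposed for 6 h at 37 C and 5% CO2 to compounds with retinol at 1 uM final. Cellular ATP, read by luminescence, served as the viability measure.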

[2] = qHTS assay to identify small molecule antagonists of the retinoic acid receptor (RAR) signaling pathway (AID 1159552; also: nearly all actives have a fitted effect of over 50% in size)
Method in brief: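 Retinol signaling pathway inhibitors screened in C3RL4 RARE-luciferase reporter cells seeded overnight at 37 C, then compounds added with 1 uM (final) retinol as pathway substrate. After 6 hr at 37 C, luciferase luminescence read after 30 min at room temperature.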

[3] = qHTS assay to identify small molecule agonists of the retinoic acid receptor (RAR) signaling pathway (AID 1159553)
Method in brief: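 In this cell-based screen, 1,000 C3RL4 cells per well were cultured overnight, dosed with test chemicals in DMSO for 6 hr, and assessed for RARE luciferase luminescence.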

[4] = qHTS assay to identify small molecule antagonists of the estrogen related receptor (ERR) signaling pathway from Tox21 library - cell viability counter screen (AID 1224834); also: nearly all actives have a fitted effect of over 30% in size
Method in brief: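 Counter screen run in ERR cells (2,000 cells/well): cells pre-incubated 6 h, then treated with compounds for 17.5 h at 37 C. Fluorescence was read 30 min after CellTiter-Fluor addition.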

[5] = target: Luciferin 4-monooxygenase (Photinus pyralis) (UniProt P08659); test: qHTS assay to identify small molecule inhibitors of firefly luciferase (AID 1224835); also: nearly all actives have a fitted effect of over 25% in size
Chain of Luciferin 4-monooxygenase (Photinus pyralis) (P08659 whole entry, looked up): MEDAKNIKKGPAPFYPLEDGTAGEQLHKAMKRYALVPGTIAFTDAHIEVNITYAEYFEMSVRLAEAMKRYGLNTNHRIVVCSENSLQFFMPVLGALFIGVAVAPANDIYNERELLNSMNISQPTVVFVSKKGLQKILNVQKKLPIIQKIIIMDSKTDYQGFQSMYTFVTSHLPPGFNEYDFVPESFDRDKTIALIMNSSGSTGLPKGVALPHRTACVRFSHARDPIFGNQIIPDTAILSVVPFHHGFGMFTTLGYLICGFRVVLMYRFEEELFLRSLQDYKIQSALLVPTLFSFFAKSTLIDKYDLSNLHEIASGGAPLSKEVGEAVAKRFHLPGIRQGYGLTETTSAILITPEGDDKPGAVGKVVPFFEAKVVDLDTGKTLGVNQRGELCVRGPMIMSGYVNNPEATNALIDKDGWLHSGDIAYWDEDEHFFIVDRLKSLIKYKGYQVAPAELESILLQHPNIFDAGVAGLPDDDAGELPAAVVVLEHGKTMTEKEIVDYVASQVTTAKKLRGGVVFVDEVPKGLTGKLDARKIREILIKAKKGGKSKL
Method in brief: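 Inhibition of purified Photinus luciferase is measured by luminescence. Substrate levels (D-luciferin, ATP) sit at their KM values. Each compound is tested in a concentration series.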

[6] = qHTS assay to identify small molecule agonists of the constitutive androstane receptor (CAR) signaling pathway - cell viability counter screen (AID 1224836); also: nearly all actives have a fitted effect of over 45% in size
Method in brief: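 HepG2 cells stably carrying hCAR and a CYP2B6-2.2kb reporter; 15-concentration compounds plus PK11195 (final 0.75 uM), 23 hr at 37 C/5% CO2. Viability read by CellTiter-Fluor fluorescence.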

[7] = target: Nuclear receptor subfamily 1 group I member 3 (Homo sapiens) (UniProt Q14994); test: qHTS assay to identify small molecule antagonists of the constitutive androstane receptor (CAR) signaling pathway (AID 1224838); also: nearly all actives have a fitted effect of over 40% in size
Chain of Nuclear receptor subfamily 1 group I member 3 (Homo sapiens) (Q14994 whole entry, looked up): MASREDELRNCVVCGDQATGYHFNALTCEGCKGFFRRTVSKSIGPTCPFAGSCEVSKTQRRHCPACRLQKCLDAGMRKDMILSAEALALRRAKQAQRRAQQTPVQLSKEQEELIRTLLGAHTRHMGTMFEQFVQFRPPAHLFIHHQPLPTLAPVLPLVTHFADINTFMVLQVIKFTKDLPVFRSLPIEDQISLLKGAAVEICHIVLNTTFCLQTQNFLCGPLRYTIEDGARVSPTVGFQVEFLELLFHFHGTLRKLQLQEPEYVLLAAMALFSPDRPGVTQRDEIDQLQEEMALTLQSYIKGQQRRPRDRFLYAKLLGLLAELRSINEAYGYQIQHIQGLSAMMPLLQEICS
Method in brief: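 Inhibition of CITCO-driven (50 nM final) CYP2B6 reporter expression is measured in HepG2 cells stably carrying hCAR. Fifteen compound concentrations are applied for 24 h at 37 C, followed by luciferase luminescence.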

[8] = target: Nuclear receptor subfamily 1 group I member 3 (Homo sapiens) (UniProt Q14994); test: qHTS assay to identify small molecule agonists of the constitutive androstane receptor (CAR) signaling pathway (AID 1224839); also: nearly all actives have a fitted effect of over 15% in size
Method in brief: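 HepG2 cells stably co-transfected with hCAR and a CYP2B6-2.2kb luciferase reporter; compounds at 15 concentrations with 0.75 uM PK11195 present. After 24 hr at 37 C, luciferase read by ONE-Glo luminescence.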

[9] = qHTS assay to identify small molecule antagonists of the estrogen related receptor signaling pathway with the pleiotropic PPARgamma coactivator (PGC) from Tox21 10K library - cell viability counter screen (AID 1224840; active = well fitted cell-killing curve with a large enough effect in the repeat runs, not every such curve was filed as active; also: nearly all actives have a fitted effect of over 40% in size)
Method in brief: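 Readout: fluorescence intensity from CellTiter-Fluor after 30 min at 37 C/5% CO2. Preceded by 17.5 h treatment of PGC/ERR cells with DMSO-dissolved compounds, added 6 h post-seeding.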

[10] = target: Thyrotropin receptor (Homo sapiens) (UniProt P16473); test: qHTS assay to identify small molecule agonists of the thyroid stimulating hormone receptor (TSHR) signaling pathway (AID 1224843; calls by dose curve; also: nearly all actives have a fitted effect of over 45% in size)
Chain of Thyrotropin receptor (Homo sapiens) (P16473 whole entry, looked up): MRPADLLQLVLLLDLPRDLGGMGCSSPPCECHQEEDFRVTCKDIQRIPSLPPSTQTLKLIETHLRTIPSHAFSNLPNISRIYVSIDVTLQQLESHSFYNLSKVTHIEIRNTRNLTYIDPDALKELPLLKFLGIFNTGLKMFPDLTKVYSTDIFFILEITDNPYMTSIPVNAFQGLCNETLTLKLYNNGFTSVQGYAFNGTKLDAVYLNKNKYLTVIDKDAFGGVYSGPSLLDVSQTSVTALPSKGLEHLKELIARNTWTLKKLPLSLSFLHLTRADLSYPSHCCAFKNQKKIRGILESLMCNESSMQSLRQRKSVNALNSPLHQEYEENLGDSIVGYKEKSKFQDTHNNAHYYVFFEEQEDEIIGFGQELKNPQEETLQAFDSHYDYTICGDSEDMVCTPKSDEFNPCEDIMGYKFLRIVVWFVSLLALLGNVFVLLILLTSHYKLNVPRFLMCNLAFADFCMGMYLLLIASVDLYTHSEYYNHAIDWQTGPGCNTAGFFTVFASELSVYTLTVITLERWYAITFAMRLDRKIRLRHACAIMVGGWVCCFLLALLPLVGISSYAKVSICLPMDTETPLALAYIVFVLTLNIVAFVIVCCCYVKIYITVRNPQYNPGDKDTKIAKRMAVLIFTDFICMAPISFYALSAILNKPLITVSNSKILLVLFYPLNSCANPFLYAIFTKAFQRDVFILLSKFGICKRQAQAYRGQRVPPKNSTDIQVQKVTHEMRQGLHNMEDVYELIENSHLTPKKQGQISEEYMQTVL
Method in brief: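 Agonist activity read as cAMP rise via d2/cryptate HTRF competition, 1 h room-temperature detection, in HEK293 cells expressing TSHR. Fifteen-point titrations, each run in triplicate, with a 30 min room-temperature incubation beforehand.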

[11] = qHTS assay to identify small molecule agonists of the hypoxia (HIF-1) signaling pathway - cell viability counter screen (AID 1224844; calls by dose curve; also: nearly all actives have a fitted effect of over 50% in size)
Method in brief: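 In this counter screen, HRE-bla ME-180 cell viability after 17 hrs of compound exposure at 37C was read by CellTiter-Glo luminescence, multiplexed with the beta-lactamase reporter measurement.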

[12] = qHTS assay to identify small molecule agonists of H2AX (AID 1224845; active = well fitted activation curve with a large enough effect in the signal ratio in the repeat runs, not every such curve was filed as active; the % refers to the signal ratio)
Method in brief: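 Phospho-H2AX Ser139 measured by HTRF (ex 320 nm; em 665 and 620 nm) after 24 hr antibody incubation. Compounds, 15 concentrations, 0.76% DMSO, were applied to CHO-K1 cells for 3hr at 37C before lysis.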

[13] = qHTS assay to identify small molecule agonists of the hypoxia (HIF-1) signaling pathway (AID 1224846; active = well fitted activation curve with a large enough effect in the signal ratio in the repeat runs, not every such curve was filed as active; the % refers to the signal ratio)
Method in brief: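 ME-180 HRE-bla reporter cells; compounds in DMSO, 17 h at 37C; read-out beta-lactamase via CCF4-AM FRET.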

[14] = qHTS assay to identify small molecule agonists of H2AX - cell viability counter screen (AID 1224847; calls by dose curve;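 also: wild-type CHO-K1 cells; top concentration of the series differs between compounds; nearly all actives have a fitted effect of over 30% in size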)
Method in brief: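 CHO-K1 cells plated overnight at 37C, then exposed 3 h at 37C to compounds at 15 concentrations (0.76% DMSO final). Viability by CellTiter-Glo luminescence after 30 min at room temperature.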

[15] = qHTS RealTime-Glo MT Cell Viability Assay in HepG2 cells - 24 hour (AID 1224867); also: nearly all actives have a fitted effect of over 50% in size
Method in brief: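 Real-time, nonlytic viability: 600 HepG2 cells/well mixed with NanoLuc enzyme plus prosubstrate; 5 h settle, compound (DMSO) added by pintool; luminescence monitored over 40 h at 37 C.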

[16] = qHTS assay to identify small molecule antagonists of the constitutive androstane receptor (CAR) signaling pathway - cell viability counter screen (AID 1224837); also: nearly all actives have a fitted effect of over 45% in size
Method in brief: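 CITCO at 50 nM final was added alongside compounds (15 concentrations) to double-stable hCAR/CYP2B6-2.2kb HepG2 cells. Following 23 hr at 37 C, cell viability was quantified by CellTiter-Fluor fluorescence intensity.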

[17] = qHTS assay to identify small molecule antagonists of the estrogen related receptor signaling pathway with the pleiotropic PPARgamma coactivator (PGC) from Tox21 10K library (AID 1224841; call rule not given here; also: actives are mostly falling curves and most rising ones were filed inactive; nearly all actives have a fitted effect of over 50% in size)
Method in brief: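 One-Glo luminescence, measured after half an hour at room temperature, quantified reporter output of PGC/ERR cells. These had been plated at 2,000 per well, incubated 6 h, dosed with compounds in DMSO, then kept 18 h at 37 C.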

[18] = qHTS assay to identify small molecule antagonists of the estrogen related receptor (ERR) signaling pathway from Tox21 library (AID 1224848); also: nearly all actives have a fitted effect of over 50% in size
Method in brief: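 Luciferase luminescence (ONE-Glo, 30 min room temperature) was the read-out. Cells of the NTP-supplied ERR line, 2,000 per well, were given 6 h at 37 C before compound addition in DMSO and 18 h exposure at 37 C.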

[19] = qHTS assay to identify small molecule agonists of the estrogen related receptor (ERR) signaling pathway from Tox21 library (AID 1224849; calls by dose curve; also: nearly all actives have a fitted effect of over 15% in size); details: ERR reporter cell line, ONE-Glo luciferase, 18 h; at 92.4 µM (top of the series) unless noted
Method in brief: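 Luciferase activity in ERR pathway reporter cells served as the agonist readout; exposure lasted 18 h at 37 C, with ONE-Glo detection after 30 min at room temperature.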
% is scaled to controls: 0 for no effect and ±100 for the full control effect.

CCCCCCCCCCCCCCCC(=O)OC
inactive: activity change, negative = cytotoxicity [1] 3.42% [at 19 µM] | activity, negative = inhibition [2] -7.57% [at 19 µM] | Potency [3] | viability change, negative = cytotoxic [4] 2.97% [at 19 µM] | activity change, negative = inhibition [5] 0.26% [at 23.6 µM] | viability change, negative = cytotoxic [6] -0.61% [at 19 µM] | activity, negative = inhibition [7] -5.63% [at 19 µM] | activation [8] -1.6% [at 19 µM] | viability change, negative = cytotoxic [9] 5.32% [at 19 µM] | activation [10] -0.158% [at 19 µM] | activity change, negative = cytotoxicity [11] 9.89% [at 15.8 µM] | activation (H2AX phosphorylation) [12] 4.71% [at 31.6 µM] | activation [13] 0.217% [at 15.8 µM] | activity change, negative = cytotoxicity [14] -4.52% [at 31.6 µM] | activity change, negative = cytotoxicity [15] -0.801% [at 15.8 µM]

CCCCCCCCCCCCCCBr
inactive: outcome [1] | outcome [2] | Potency [3] | outcome [4] | Potency [5] | outcome [6] | outcome [16] | outcome [9] | Potency [10] | outcome [11] | outcome [12] | outcome [13] | outcome [14] | outcome [15]

O=C(CCBr)N1CCN(C(=O)CCBr)CC1
inactive: outcome [1] | outcome [2] | Potency [3] | outcome [4] | Potency [5] | outcome [6] | outcome [16] | outcome [9] | Potency [10] | outcome [11] | outcome [12] | outcome [14] | outcome [15]

c1cc2ccc3ccc4ccc5cccc6c(c1)c2c3c4c56
inactive: activity change, negative = cytotoxicity [1] 4.71% [at 3.27 µM] | activity, negative = inhibition [2] -1.28% [at 3.27 µM] | activation [3] -0.114% [at 3.75 µM] | viability change, negative = cytotoxic [4] 2.9% [at 3.27 µM] | activity change, negative = inhibition [5] 1.19% [at 4.07 µM] | viability change, negative = cytotoxic [6] 2.84% [at 3.27 µM] | activity, negative = inhibition [7] 27.3% [at 3.26 µM] | activation [8] 5.04% [at 3.27 µM] | viability change, negative = cytotoxic [9] -0.219% [at 3.27 µM] | activation [10] 11.3% [at 3.27 µM] | activity change, negative = cytotoxicity [11] -14.1% [at 2.72 µM] | activation (H2AX phosphorylation) [12] -2.49% [at 5.45 µM] | activation [13] 6.16% [at 2.67 µM] | activity change, negative = cytotoxicity [14] 0.956% [at 5.43 µM] | activity change, negative = cytotoxicity [15] -0.157% [at 2.72 µM]

C[n+]1ccccc1/C=N/O
inactive: outcome [1] | outcome [2] | Potency [3] | outcome [4] | outcome [6] | outcome [16] | outcome [7] | Potency [8] | outcome [9] | Potency [17] | Potency [10] | outcome [11] | outcome [12] | outcome [14] | outcome [18] | activity change, positive = activation [19] 0.0992% [at 42.5 µM] | outcome [15]

C=CC(C)(CCC=C(C)C)OC(=O)C(C)C (configuration not stated)
inactive: outcome [1] | outcome [2] | Potency [3] | outcome [4] | Potency [5] | outcome [6] | outcome [9] | Potency [10] | outcome [11] | outcome [12] | outcome [13] | outcome [14] | outcome [15]

CC[N+](C)(CC)CC
inactive: outcome [1] | outcome [2] | Potency [3] | outcome [4] | Potency [5] | outcome [6] | outcome [7] | Potency [8] | outcome [9] | outcome [11] | outcome [12] | outcome [13] | outcome [14] | outcome [15]

CCNC(=O)C(C)OC(=O)Nc1ccccc1 (configuration not stated)
inactive: outcome [1] | outcome [2] | Potency [3] | outcome [4] | outcome [6] | outcome [16] | outcome [7] | Potency [8] | outcome [9] | Potency [10] | outcome [11] | outcome [12] | outcome [13] | outcome [14] | outcome [15]

C=CCCCCCCCCCCCCCC
inactive: activity change, negative = cytotoxicity [1] 0.725% [at 19 µM] | activity, negative = inhibition [2] -7.34% [at 19 µM] | Potency [3] | viability change, negative = cytotoxic [4] 3.18% [at 19 µM] | viability change, negative = cytotoxic [6] 7.15% [at 19 µM] | activity change, negative = cytotoxicity [16] -0.461% [at 19 µM] | activity, negative = inhibition [7] 6.03% [at 19 µM] | activation [8] -0.195% [at 19 µM] | viability change, negative = cytotoxic [9] 2.94% [at 19 µM] | activation [10] 2.45% [at 19 µM] | activity change, negative = cytotoxicity [11] -3.81% [at 15.8 µM] | activation (H2AX phosphorylation) [12] -0.234% [at 31.6 µM] | activation [13] -0.445% [at 15.8 µM] | activity change, negative = cytotoxicity [14] 0.186% [at 31.6 µM] | activity change, positive = activation [19] 1.6% [at 19 µM] | activity change, negative = cytotoxicity [15] 0.31% [at 15.8 µM]

CCC(C)SSC(C)CC (configuration not stated)
inactive: outcome [1] | outcome [2] | Potency [3] | Potency [5] | outcome [6] | outcome [9] | Potency [10] | outcome [11] | outcome [12] | outcome [13] | outcome [14] | outcome [15]

C=CC(=O)OCCOCCOCC
inactive: outcome [1] | outcome [2] | Potency [3] | Potency [5] | outcome [6] | outcome [16] | outcome [9] | Potency [17] | outcome [11] | outcome [12] | outcome [13] | outcome [14] | outcome [15]

O=S(=O)(O)CC(O)CCl (configuration not stated)
inactive: outcome [1] | outcome [2] | Potency [3] | outcome [4] | outcome [6] | outcome [16] | Potency [8] | outcome [9] | outcome [11] | outcome [12] | outcome [13] | outcome [14] | outcome [15]

NS(=O)(=O)c1cc2c(cc1C(F)(F)F)NCNS2(=O)=O
inactive: outcome [1] | outcome [2] | Potency [3] | outcome [4] | outcome [6] | outcome [16] | outcome [9] | Potency [10] | outcome [11] | outcome [12] | outcome [14] | outcome [15]
